# Source: PubChem BioAssay (National Center for Advancing Translational Sciences (NCATS))
# An excerpt weighted towards active compounds, which were near 0.9% of everything screened.
# A647 autofl: A647 region autofluorescence | Compound fluorescence, A647 channel (570/671 nm), Tris buffer | max dye-equivalent concentration, M | 59,000 tested, under 10 active | AID 592;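 further: values scaled relative to a standard on each plate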
#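 Each compound's intrinsic fluorescence at 570 nm excitation and 671 nm emission is measured across its concentration series in 100 mM Tris, pH 8.0, after 15 min at room temperature, and reported relative to an A647 curve.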
# Resorufin autofl: compound fluoresces in the resorufin spectral region; max dye-equivalent concentration, M; AID 588; Compound fluorescence, resorufin region 547/598 nm, buffer; stronger effect = higher value; 59,000 tested, 0.04% active
#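 Compounds in 100 mM Tris, pH 8.0, incubated 15 min at room temperature, then fluorescence read at 547 nm excitation/598 nm emission. Signal converted to dye-equivalent concentration via an on-plate six-point resorufin standard curve, per compound concentration.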
# Rhodamine fluor: compound fluoresces in the rhodamine spectral region. max dye-equivalent concentration, M. 59,000 tested, 0.05% active. Rhodamine-region fluorescence, 547/598 nm, Tris buffer; stronger effect = higher value; in the data active means max dye-equivalent concentration above about 11 nM; inconclusive means between about 1.1 nM and that limit
#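 Read-out is relative fluorescence at 547 nm excitation and 598 nm emission, expressed as dye-equivalent concentration using rhodamine standards on every plate. Each compound was profiled across a concentration series after 15 min in 100 mM Tris, pH 8.0.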
# A488 fluor: compound autofluorescence in A488 spectral region. compound autofluorescence, A488 spectral region, dye equivalency; Compound Type: qHTS ECL - MLSMR. max dye equivalency, M. 59,000 tested, 0.1% active
#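 Readout is A488 dye-equivalent concentration, calibrated by a per-plate six-point Alexa 488 series. Compounds in 100 mM Tris buffer pH 8.0 were incubated 15 min at room temperature. Plates were imaged using 480 nm excitation/540 nm emission filters.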
# Fluorescein fluor: compound autofluorescence in fluorescein spectral region. Compound autofluorescence, 480/540 nm, fluorescein-equivalent; stronger effect = higher value. max fluorescein-equivalent concentration, M. 59,000 tested, 0.91% active; in the data active means max fluorescein-equivalent concentration above about 10 nM; inconclusive means between about 1.1 nM and that limit
#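 Compounds (23 nL) in 100 mM Tris pH 8.0, 15 min at room temperature, then fluorescence read at 480 nm excitation/540 nm emission. Signal converted to fluorescein-equivalent concentration from an on-plate fluorescein standard curve.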
# TexasRed autofl: compounds fluorescent in Texas Red spectral region; Compound fluorescence, Texas Red channel, 547/618 nm; stronger effect = higher value; max dye-equivalent concentration, M; 59,000 tested, 0.06% active; in the data active means max dye-equivalent concentration above about 10 nM; inconclusive means between about 1.1 nM and that limit
#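 Compound titrations in 100 mM Tris pH 8.0 were incubated 15 min at room temperature and read at 547 nm excitation / 618 nm emission. Texas Red six-point standard curve on each plate converted fluorescence to dye-equivalent concentration.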
# * marks the source's active call; other numbers are inactive results; i = inactive; ? = inconclusive; ! = not confirmed by another sample. Unless noted, how the calls were made is not given here.
SMILES,A647 autofl,Resorufin autofl,Rhodamine fluor,A488 fluor,Fluorescein fluor,TexasRed autofl
COc1cccc(N2C(=O)C3CC=C(Cl)CC3C2=O)c1 (stereo not given),2.49e-08,i,i,i,1.46e-08M*,i
N#CC(C(=O)NCc1ccccc1)c1nc2ccccc2nc1N1CCCC1 (stereo not given),2.6e-09,i,i,2.19e-08M*,3.86e-07M*,i
Cc1cc(-c2ccccc2C(=O)O)on1,1.8e-08,i,i,i,?,?
N#Cc1c(N)sc(=S)c2c1CCCCC2,1e-09,i,i,i,3.35e-08M*,i
COc1cc(OC)nc(NC(=O)CSc2nc3ccccc3o2)n1,1.95e-08,i,i,i,i,i
O=c1nc(N2CCCCC2)nc2n1CCO2,2.84e-08,i,i,i,?,?
COc1ccc(OC)c(C2C3CN(C(C)C)CC=C3C(C#N)=C(N)C2(C#N)C#N)c1 (stereo not given),1e-09,i,i,i,3.24e-08M*,i
CCOC(=O)Cc1csc(NC(=O)CSc2nnc(-n3nc(C)cc3C)c3ccccc23)n1,1e-09,i,i,i,i,i
COc1ccccc1/C=c1\sc2nc(-c3cccs3)nn2c1=O,1e-09,i,i,i,i,i
Cc1cccc(S(=O)(=O)c2c(N)n(Cc3ccco3)c3nc4ccccc4nc23)c1,1.45e-08,i,i,i,1.66e-08M*,i
Cc1sc2nc(SCC(=O)c3cccs3)n(Cc3ccco3)c(=O)c2c1C,5.33e-08,i,i,i,?,i
COc1ccc(C(=O)N2CCC3(CCCN(c4cccc(-c5ccccc5)c4)C3)CC2)cc1,1.64e-08,i,i,i,1.38e-08M*,i
CC1CN(c2nc3ccccc3nc2C(C#N)C(=O)NC2CCCCC2)CC(C)O1 (stereo not given),1e-09,i,i,1.44e-08M*,2.93e-07M*,i
CCN1CC=C2C(C#N)=C(N)C(C#N)(C#N)C(CCc3ccccc3)C2C1 (stereo not given),1e-09,i,i,?,1.3e-07M*,i
CCCCOc1ccc(C2C3CN(C(=O)OCC)CC=C3C(C#N)=C(N)C2(C#N)C#N)cc1OC (stereo not given),1.2e-09,i,i,i,?,i
CC(C)CCN1C(=O)c2ccc(C(=O)NCc3ccco3)cc2C1=O,3.3e-09,i,i,i,i,i
O=C(CCC1COc2ccccc2O1)Nc1cccnc1 (stereo not given),1.96e-08,i,i,i,1.73e-08M*,i
CN(C)c1ccc(N/C=C/C(=O)c2ccccc2)cc1,1.19e-08,i,i,i,1.35e-08M*,i
O=C(O)c1ccc(/C=N\N=C2c3ccccc3-c3ccccc32)cc1,2.71e-08,i,i,i,i,i
CCOC(=O)c1c(C)n(C)c2ccc(OC)c(NC(=O)CCN3CCSCC3)c12,4.37e-08,i,i,i,?,i
Cc1ccc(C(C(=O)NC2CCCC2)N(Cc2cccs2)C(=O)CNC(=O)c2cccs2)o1 (stereo not given),1.72e-08,i,i,i,?,i
Cc1ccc(/C=c2\sc3nc(-c4cccs4)nn3c2=O)o1,1e-09,i,i,i,1.29e-08M*,?
CC(C)COc1nc2ccccc2nc1C(C#N)C(=O)NC1CCCCC1 (stereo not given),5.12e-08,i,i,?,7.32e-08M*,i
C=CCC1c2cccc(C(=O)O)c2C(=O)N1c1ccc(F)cc1 (stereo not given),4.9e-09,i,i,i,i,i
O=C(c1ccc(N2C(=O)C3CC=C(Cl)CC3C2=O)cc1)N1CCCCC1 (stereo not given),4.48e-08,i,i,i,i,i
SMILES,A647 autofl,Resorufin autofl,Rhodamine fluor,A488 fluor,Fluorescein fluor,TexasRed autofl
CN(C)c1ccc(/C=c2\sc3n(c2=O)CCCN=3)cc1,1e-09,i,i,i,1.45e-08M*,i
COc1ccc(CCNC[C@H](O)c2ccc(O)cc2)cc1OC,4.6e-09,i,i,i,?,i
CCN(CC)c1ccc2c(c1)C(=O)N(C)C2=O,1.04e-08,i,i,i,1.13e-08M*,?
COc1cc(C(=O)OCC(=O)NC2CCCC2)cc(NC(=O)c2ccco2)c1OC,3.17e-08,i,i,i,i,i
COC(=O)C1=CO[C@@H](C)[C@H]2CN3CCc4c([nH]c5ccccc45)[C@@H]3C[C@H]12,1.9e-09,i,i,i,1.05e-08M*!,i
CCOc1ccc(/C=c2\sc3nc(-c4ccco4)nn3c2=O)cc1OCC,7.2e-09,i,i,?,1.23e-07M*,i
CC1(C)Cc2c(C#N)c(N)sc(=S)c2CS1,1e-09,i,i,i,1.1e-08M*,i
CCN1CC2=C(OC(N)=C(C#N)C2c2ccccc2)/C(=C\c2ccccc2)C1 (stereo not given),1e-09,i,i,i,i,i
CCC(=O)OCc1cc2cccc(C)c2[nH]c1=O,3.88e-08,i,i,i,?,i
O=S(=O)(Nc1ncccc1O)c1ccc(Cl)cc1,5.8e-09,i,i,i,i,i
Cc1nc2nc(-c3cccs3)cn2nc1C,3.1e-09,i,i,?,6.02e-08M*,i
COc1ccc(NC(=O)N2CCCC3(CCN(C(=O)c4ccc(OC)cc4)CC3)C2)cc1,2.37e-08,i,i,i,2.61e-08M*,i
CC1CC=C2C(C#N)=C(N)C(C#N)(C#N)C(c3cccs3)C2C1 (stereo not given),2.37e-08,i,i,i,2.66e-08M*,i
O=C(NCc1ccc(F)cc1)C1CCN(C(=O)NCc2ccccc2)CC1,1e-09,i,i,i,1.03e-08M*,i
COc1cccc(-c2cn3nc(C)c(C)nc3n2)c1,1.4e-09,i,i,i,i,i
COc1cc(C2C3=C(CC(C)(C)CC3=O)Nc3c2c(=O)[nH]c(=O)n3Cc2ccccc2)ccc1O (stereo not given),1e-09,i,i,i,?,i
CN1Cc2sc(N)c(C#N)c2CC1(C)C,1e-09,i,?,?,3.1e-08M*,?
COC(=O)c1ccc2c(c1)SC1=C(CCCC1=O)N2,6.82e-08,1.86e-08M*,2e-08M*,?,5.27e-08M*,2.13e-08M*
